± gives the standard deviation of the averaged measurements. In all, about 33,000 sequences were measured (“E-score (dimensionless, -0.5 to 0.5)”: median about -0.049, highest 2% from about 0.37 on). This is one part of a sample in which the highest values are shown more often than they occur.
The sequences below were run on T1, PmTbr T-box DNA-binding domain (GST fusion) (assay: PBM E-score of 8-mer (E-score (dimensionless, -0.5 to 0.5)); Tbr is Tbrain of the sea star Patiria miniata (Pm) or the sea urchin Strongylocentrotus purpuratus (Sp); higher = stronger binding preference). Conditions: the construct has about 5 more residues each side.
T1 sequence: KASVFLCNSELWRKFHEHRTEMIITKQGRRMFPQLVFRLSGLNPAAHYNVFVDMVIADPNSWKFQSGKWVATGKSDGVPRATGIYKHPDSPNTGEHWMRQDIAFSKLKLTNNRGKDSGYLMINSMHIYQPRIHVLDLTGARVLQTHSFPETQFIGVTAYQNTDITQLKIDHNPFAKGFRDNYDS
Procedure: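 Universal protein-binding microarray (Agilent AMADID 016060, 60-bp probes with a 35-bp variable region) incubated with 200 nM GST-fused Patiria miniata Tbr T-box DNA-binding domain (residues 272-466) in PBS pH 7.5. Scored for every ungapped 8-mer (given with its reverse complement) by the Universal PBM Analysis Suite as E-score (modified Wilcoxon-Mann-Whitney enrichment, range -0.5 to 0.5; >0.45 counts as bound) and Z-score of median probe intensity. Two replicate arrays (datasets 1 and 2).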
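Further: 200 nM protein in PBS on universal arrays averaged over duplicate arrays.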

Sequence | PBM E-score of 8-mer
CCGCCCGA | 0.0216 ± 0.052
GGTGTTAA | 0.479 ± 0.0049
ATGGTGTC | 0.383 ± 0.02
GCTCGCCC | -0.213 ± 0.052
AGCTAACG | 0.157 ± 0.031
GAACCTGC | -0.162 ± 0.0065
CGCTCGGC | -0.148 ± 0.02
AGTGTGTA | 0.172 ± 0.073
TAGCTCAA | -0.184 ± 0.04
AACACGCT | 0.197 ± 0.011
ATTCACAA | 0.247 ± 0.024
CACACCAC | 0.406 ± 0.012
CTAGCGTA | 0.0249 ± 0.015
GCGTGCTA | 0.261 ± 0.0046
GCACCACA | 0.133 ± 0.047
TCACCTAA | 0.383 ± 0.0065
GATGGTCA | -0.26 ± 0.0048
CCACCTAG | 0.264 ± 0.0049
AGCTATCC | -0.334 ± 0.059
TACCATAA | -0.0564 ± 0.0014
CGCGCGAC | 0.291 ± 0.025
AGACCTAC | -0.292 ± 0.035
CGGTGTGA | 0.451 ± 0.0064
CCCAGATA | -0.233 ± 0.14
AGGCGTCG | 0.353 ± 0.029

Sequence | PBM E-score of 8-mer
CTGACACA | 0.344 ± 0.013
CACACGTA | 0.357 ± 0.0053
GCTGGTTA | -0.0863 ± 0.064
TGCGACAA | 0.296 ± 0.013
ACTCACAT | -0.0309 ± 0.043
CGGATGCC | -0.239 ± 0.09
ATGAGGTA | -0.093 ± 0.027
CGTTGACC | 0.0227 ± 0.075
AAAGACGT | -0.108 ± 0.008
CCTCCACA | 0.233 ± 0.021
TTGTGAAA | 0.344 ± 0.027
CGTGTCGC | 0.295 ± 0.023
GAGACCTA | -0.16 ± 0.033
GTCCAATA | -0.21 ± 0.0092
CCACGTTA | 0.131 ± 0.0074
AGGCAGCG | -0.0107 ± 0.078
GGCGACAA | 0.3812 ± 0.0024
TACTTTCA | 0.0461 ± 0.077
GGGTGTCA | 0.472 ± 0.0071
TATAAGGA | -0.154 ± 0.073
TGAGCAAA | 0.0705 ± 0.069
CACTTCAC | 0.396 ± 0.012
GGGGGGCA | -0.327 ± 0.0093
CAGCGCGA | 0.203 ± 0.029
CGAGCAAA | -0.0522 ± 0.042

Sequence | PBM E-score of 8-mer
ACACCTCA | 0.47047 ± 0.00026
CTCGACAG | 0.244 ± 0.018
ATCAATAA | -0.279 ± 0.033
GATATCAC | 0.331 ± 0.021
CGCAACAC | 0.356 ± 0.033
CGGTGCGA | 0.35 ± 0.017
GATGCCAC | 0.182 ± 0.072
AGGGTGAC | 0.326 ± 0.031
CTCTTGAA | -0.374 ± 0.012
AGGTGCGG | 0.434 ± 0.011
CACTTCCC | 0.3321 ± 0.00048
TAGTGCGA | 0.4056 ± 0.0024
AATTCGCT | 0.00911 ± 0.0077
AACCTCTA | -0.151 ± 0.025
CAAATGTC | 0.0249 ± 0.12
ACGCGCAT | 0.0257 ± 0.033
TAGGTCGA | -0.111 ± 0.085
GTGTAGAA | 0.164 ± 0.051
ACCCTACG | 0.0529 ± 0.027
ACGAGGTA | -0.046 ± 0.031
ACACCCAG | 0.339 ± 0.021
ACACATCG | 0.382 ± 0.017
ACTTTTAC | -0.0251 ± 0.02
ACTTCACG | 0.262 ± 0.038
CTCACCTA | 0.4081 ± 0.0035

Sequence | PBM E-score of 8-mer
AGCTGCCA | 0.18 ± 0.026
CGTATTCC | -0.23 ± 0.036
AGGTGCGC | 0.293 ± 0.023
GAAGTGAC | 0.379 ± 0.017
CTTTTCTA | 0.0811 ± 0.085
TACTACGA | 0.0382 ± 0.023
ACACCTAT | 0.4662 ± 0.00073
AACTTGCG | 0.137 ± 0.02
AACCTCAC | 0.219 ± 0.015
CGTCTTCA | -0.00878 ± 0.0017
GACACTGA | 0.157 ± 0.016
CTTTTAGC | 0.22 ± 0.074
TAGTGCCA | 0.249 ± 0.0097
CCGCAGGC | 0.000335 ± 0.0022
AGTAGGTA | -0.0493 ± 0.079
AATTCGAC | -0.0254 ± 0.029
ATTCTCAA | 0.115 ± 0.051
CTCGACAA | 0.131 ± 0.017
CTGCTAAA | 0.21 ± 0.071
ACGCGTGA | 0.38 ± 0.012
CTTCGCTC | 0.00268 ± 0.066
CACAACAC | 0.387 ± 0.02
CGCACCTC | 0.46 ± 0.012
AGCACCGA | -0.00405 ± 0.11
ACACCTGT | 0.472 ± 0.00061

Sequence | PBM E-score of 8-mer
ATTAGAAG | -0.226 ± 0.053
CGCGCATC | 0.0691 ± 0.012
CCCTGGGA | -0.131 ± 0.0026
AAGGTGTG | 0.4811 ± 0.0016
ACGCGTTC | 0.138 ± 0.014
ACTCAAGT | -0.000135 ± 0.051
AGGTGGTC | -0.0579 ± 0.012
CTAGCAAG | 0.0488 ± 0.014
ACCGTCGT | 0.162 ± 0.045
GTCAACAC | 0.427 ± 0.012
CGTGCGAA | 0.448 ± 0.0091
ACGCGAAA | 0.133 ± 0.039
CCGCCCAA | -0.101 ± 0.091
GCGACACC | 0.462 ± 0.011
GTTAAGCA | 0.0703 ± 0.02
GTTGTCGA | 0.241 ± 0.021
CGCGTTGC | 0.211 ± 0.017
ACACTTAA | 0.362 ± 0.031
TAAGGTGA | 0.3578 ± 0.00067
AGCACCTA | 0.435 ± 0.00088
CTTAACCC | -0.0938 ± 0.018
AGGTTAAG | -0.186 ± 0.083
AAGAGGTC | -0.101 ± 0.02
AACACGTC | 0.399 ± 0.021
ACACATTG | 0.39 ± 0.017

Sequence | PBM E-score of 8-mer
GGCCTGAC | -0.103 ± 0.02
ACTTGGCA | 0.239 ± 0.015
AAATGGCC | -0.316 ± 0.0079
AGAACACT | 0.133 ± 0.04
GCGTGCCA | 0.163 ± 0.015
CACCACAC | 0.367 ± 0.018
TACTTAGA | 0.0947 ± 0.0054
TGTGCCAA | 0.351 ± 0.013
CCGGTGTC | 0.247 ± 0.0031
AAAGGTAT | -0.0701 ± 0.061
AAGTGCTC | 0.0187 ± 0.018
GAAGTGCC | 0.263 ± 0.019
GGCGTGAA | 0.4668 ± 0.002
AGGTGTTC | 0.4091 ± 0.0032
ATGTGCTG | 0.1768 ± 0.001
CTTAGCAC | 0.4 ± 0.0047
GATATACC | -0.114 ± 0.031
AGATCGTA | 0.0776 ± 0.06
GGTCACAC | 0.4613 ± 0.0012
AGCAGCAA | -0.118 ± 0.011
CCTAGGGA | -0.233 ± 0.015
AACTGGAG | -0.0661 ± 0.0033
CCTAAGTC | -0.0839 ± 0.0091
GTGCCAAA | 0.421 ± 0.017
GGCTAAAA | -0.22 ± 0.064

Sequence | PBM E-score of 8-mer
CCTTTGGC | 0.0109 ± 0.046
AACCTTCG | -0.135 ± 0.0027
AGTGTCAC | 0.449 ± 0.0029
CACCTACG | 0.412 ± 0.0089
CCCCTCCG | 0.137 ± 0.019
ACCTTAAC | 0.0595 ± 0.0064
CCCAGGGG | -0.162 ± 0.093
AGCTAACA | 0.209 ± 0.033
GTGACAAA | 0.428 ± 0.029
AACACGAG | 0.132 ± 0.0066
ACCCCTCT | -0.0694 ± 0.019
AACCTATC | -0.165 ± 0.17
CCCGCACC | 0.3 ± 0.031
AGCTGGGC | -0.222 ± 0.056
ACAGTGTA | 0.0105 ± 0.032
CACATTTC | 0.3486 ± 0.0015
AGGTGCTC | 0.0655 ± 0.042
GGACACAC | 0.101 ± 0.0014
AGATACTC | -0.119 ± 0.09
CCTAACAG | 0.128 ± 0.033
CCCTTGGA | -0.13 ± 0.033
AACACCAG | 0.335 ± 0.022

Source: the supplement of paper PMC4166925
